From PubChem BioAssay (Tox21) come the findings set out here.

Records with an inconclusive call do not appear. Values without a mark were called inactive. The source made the active and inactive calls. Unless noted, calls come from the whole dose curve.
% is set by controls: 0 for no effect and ±100 for the full control effect; potency is the fitted concentration of half-maximal effect.

The first experiment is described as follows: qHTS assay for small molecule disruptors of the mitochondrial membrane potential - cell viability (AID 720634).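 For activity change, negative = cytotoxicity: human HepG2 liver cancer cells.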 Note: nearly all actives have a fitted effect of over 20% in size. To be noted: HepG2 viability, ATP luminescence (CellTiter-Glo), 1 h; series mostly up to 83.2 µM; activity change, negative = cytotoxicity: at the top concentration. The method in brief: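 ATP-based luminescent viability readout (CellTiter-Glo, 30 min, room temperature) in HepG2 cells multiplexed with the m-MPI membrane potential dye; compound exposure lasted 1 hr at 37 C.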
On the technique in general: In qHTS, concentration-response curves come from the screen itself.
On to `CS/C(C)=N/OC(=O)N(C)SN(C)C(=O)O/N=C(\C)SC`, for which the “activity change, negative = cytotoxicity” value was 14%.

With `[CH3][Sn]([CH3])([Cl])[Cl]`, the Potency result was “inactive”.

For `O=C=Nc1ccc(Cl)cc1`, the Potency is 21.7 µM (active).

In the case of `CCOP(=S)(OCC)SCn1nnc2ccccc2c1=O`, the Potency is 27.3 µM (active).

In the case of `COP(=S)(Oc1cc(Cl)c(Br)cc1Cl)c1ccccc1` (stereo not given), the Potency was 48.6 µM (active).

For the compound `Clc1cccc2ccccc12`, the “activity change, negative = cytotoxicity” value is -0.896%.

As for `Cl/C=C\C[N+]12CN3CN(CN(C3)C1)C2`, the “activity change, negative = cytotoxicity” value is 1.19%.

On to `Clc1cc(C(Cl)(Cl)Cl)cnc1Cl`, for which the “activity change, negative = cytotoxicity” value was -14.7%.

With `CC1(C)CCC(Cc2ccc(Cl)cc2)C1(O)Cn1cncn1` (stereo not given), the Potency was 54.5 µM (active).

Regarding `O=C(NC(=O)c1c(F)cccc1F)Nc1ccc(OC(F)(F)C(F)OC(F)(F)F)c(Cl)c1` (stereo not given), the “activity change, negative = cytotoxicity” value is -7.43%.

With `O=C1c2ccccc2C(=O)C1C(=O)C(c1ccccc1)c1ccccc1`, the “activity change, negative = cytotoxicity” value is -6.65%.

Take `O=C1CN=C(c2ccccc2)c2cc(Cl)ccc2N1CC1CC1`: the Potency entry was “inactive”.

With `OC(c1ccc(Cl)cc1)(c1ccc(Cl)cc1)c1cccnc1`, the “activity change, negative = cytotoxicity” value was -19.1%.

Consider `BrCC(Br)C1CCC(Br)C(Br)C1` (stereo not given), for which the “activity change, negative = cytotoxicity” value was -16.5%.

As to `Cc1c(F)c(F)c(COC(=O)C2C(/C=C(\Cl)C(F)(F)F)C2(C)C)c(F)c1F` (stereo not given), the “activity change, negative = cytotoxicity” value was -14.4%.

For `COC(=O)C(Br)CBr` (stereo not given), the “activity change, negative = cytotoxicity” value was 13.2%.

Take `O=[N+]([O-])C(Br)(CO)CO`: the Potency entry is “inactive”.

In the case of `O=C(O)C(F)(F)C(F)(F)C(F)(F)C(F)(F)C(F)(F)C(F)(F)C(F)(F)C(F)(F)C(F)(F)F`, the “activity change, negative = cytotoxicity” value is 6.77%.

As for `C/C(=C\c1ccccc1)[N+](=O)[O-]`, the “activity change, negative = cytotoxicity” value is -0.312%.

As for `COCCOCCO`, the “activity change, negative = cytotoxicity” value is 18.8%.

For `Clc1cccc(SC2CCNCC2)n1`, the “activity change, negative = cytotoxicity” value is 16%.

`O=C(Nc1ccccc1)Nc1ccnc(Cl)c1`: the “activity change, negative = cytotoxicity” value was -14%.

As for `C=CC(=O)OCC(C)O` (stereo not given), the “activity change, negative = cytotoxicity” value was 6.26% [at 95.3 µM].

With `C=CCN1CC[C@]23c4c5ccc(O)c4O[C@H]2C(=O)CC[C@@]3(O)[C@H]1C5`, the Potency result was “inactive”.

Regarding `O=C(O)C1(c2ccc3c(c2)OC[C@H](Cc2ccc(-c4ccccc4)cc2)[C@H]3O)CCCC1`, the “activity change, negative = cytotoxicity” value is -9.88%.

A short description of a further experiment: qHTS assay for small molecule disruptors of the mitochondrial membrane potential (AID 720635; active = well fitted inhibition curve with a large enough effect in the signal ratio in the repeat runs; the % refers to the signal ratio). To be noted: HepG2 mitochondrial membrane potential, Mito-MPS dye ratio; series mostly up to 83.2 µM; ratio activity, negative = MMP loss: at the top concentration. The essentials:
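HepG2 cells (2,000/well) attached overnight at 37C, then took compound for 1 hr at 37C, 5% CO2. Mito-MPS dye was added for 30 min; fluorescence was read at 490/535 nm (monomers) and 540/590 nm (aggregates).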
Turning to `CS/C(C)=N/OC(=O)N(C)SN(C)C(=O)O/N=C(\C)SC`, the “ratio activity, negative = MMP loss” value is -17.6%.

Regarding `[CH3][Sn]([CH3])([Cl])[Cl]`, the Potency entry was “inactive”.

`O=C=Nc1ccc(Cl)cc1`: the Potency was 0.172 µM (active).

Regarding `CCOP(=S)(OCC)SCn1nnc2ccccc2c1=O`, the Potency is 27.3 µM (active).

Take `COP(=S)(Oc1cc(Cl)c(Br)cc1Cl)c1ccccc1` (stereo not given): the Potency was 48.6 µM (active).

As to `CC(C)(C)c1cc([N+](=O)[O-])cc([N+](=O)[O-])c1O`, the Potency was 0.484 µM (active).

Consider `CCCCC(O)(Cn1cncn1)c1ccc(Cl)cc1Cl` (stereo not given), for which the Potency was 54.4 µM (active).

In the case of `Clc1cccc2ccccc12`, the “ratio activity, negative = MMP loss” value was -9.24%.

`Cl/C=C\C[N+]12CN3CN(CN(C3)C1)C2`: the “ratio activity, negative = MMP loss” value was -22.3%.

In the case of `O=C1C(=O)c2cccc3cccc1c23`, the Potency is 54.4 µM (active).

Consider `O=C1c2ccccc2C(=O)C1C(=O)C(c1ccccc1)c1ccccc1`, for which the Potency is 21.1 µM (active).

On to `O=C1CN=C(c2ccccc2)c2cc(Cl)ccc2N1CC1CC1`, for which the Potency is 51 µM (active).

For the compound `OC(c1ccc(Cl)cc1)(c1ccc(Cl)cc1)c1cccnc1`, the Potency was 54.5 µM (active).

For `Cc1c(F)c(F)c(COC(=O)C2C(/C=C(\Cl)C(F)(F)F)C2(C)C)c(F)c1F` (stereo not given), the Potency was 30.6 µM (active).

Consider `CCOP(=S)(Oc1ccc([N+](=O)[O-])cc1)c1ccccc1` (stereo not given), for which the Potency was 21.7 µM (active).

Regarding `O=[N+]([O-])C(Br)(CO)CO`, the Potency result was “inactive”.

Turning to `C/C(=C\c1ccccc1)[N+](=O)[O-]`, the Potency is 30.6 µM (active).

For `O=C(Nc1ccccc1)Nc1ccnc(Cl)c1`, the Potency is 0.386 µM (active).

For the compound `C=CC(=O)OCC(C)O` (stereo not given), the “ratio activity, negative = MMP loss” value was 9.28% [at 95.3 µM].

`C=CCN1CC[C@]23c4c5ccc(O)c4O[C@H]2C(=O)CC[C@@]3(O)[C@H]1C5`: the Potency result is “inactive”.
